Reference: PubChem BioAssay AID1159580 (chemical genetic matrix, 2015)
Hit rate of the full screen: of about 5,500 compounds, about 2,000 (36%) were called active. Roughly 18% stayed inconclusive and do not appear here. This is one part of the list. Unmarked numbers belong to inactive results. No stated cut-off is given here; in the data, active means normalized growth mostly below about 0.91 (no sharp cut-off); inconclusive means no clear call, values can overlap the other calls; inactive means mostly above about 0.92.

Test: chemical genetic growth profiling, strain panel (AID 1159580);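 further: tested at 20 µM; growth read once vehicle control cultures reached saturation at 30 °C; 1 = growth at the plate median or of vehicle wells; lower values mean less growth of the strain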
Conditions: S. cerevisiae deletion strains, growth OD
[1] = locus YDL101C, strain DUN1, active compounds read low
[2] = locus YHR030C, strain SLT2, active compounds read low

OC(CN1CCN(c2nc3ccc(Cl)cc3s2)CC1)Cn1ccc2ccccc21 (stereo not given)
normalized growth (locus YAR019C, strain CDC15, active compounds read low): 1
normalized growth (locus YBL105C, strain PKC1, active compounds read low): 0.99
normalized growth (locus YBR135W, strain CKS1, active compounds read low): 0.991
normalized growth (locus YBR136W, strain MEC1, active compounds read low): 0.996
normalized growth (locus YBR160W, strain CDC28, active compounds read low): 0.985
normalized growth (locus YDL017W, strain CDC7, active compounds read low): 0.996
normalized growth (locus YDL028C, strain MPS1, active compounds read low): 0.99
normalized growth [1]: 0.989
normalized growth (locus YDL108W, strain KIN28, active compounds read low): 0.986
normalized growth (locus YDL132W, strain cdc53, active compounds read low): 1
normalized growth (locus YDL214C, strain PRR2, active compounds read low): 0.92
normalized growth (locus YDR052C, strain DBF4, active compounds read low): 1
normalized growth (locus YDR054C, strain cdc34, active compounds read low): 0.996
normalized growth (locus YDR226W, strain ADK1, active compounds read low): 0.99
normalized growth (locus YDR477W, strain SNF1, active compounds read low): 0.935
normalized growth (locus YER123W, strain YCK3, active compounds read low): 0.903
normalized growth (locus YER133W, strain GLC7, active compounds read low): 0.93
normalized growth (locus YFL009W, strain cdc4, active compounds read low): 0.993
normalized growth (locus YFL029C, strain CAK1, active compounds read low): 0.989
normalized growth (locus YFR003C, strain YPI1, active compounds read low): 0.992
normalized growth (locus YFR019W, strain FAB1, active compounds read low): 0.935
normalized growth (locus YFR028C, strain CDC14, active compounds read low): 0.995
normalized growth (locus YGR040W, strain KSS1, active compounds read low): 0.934
normalized growth (locus YGR052W, strain FMP48, active compounds read low): 1.02
normalized growth (locus YGR092W, strain DBF2, active compounds read low): 0.96
normalized growth [2]: 0.864
normalized growth (locus YHR079C, strain IRE1, active compounds read low): 0.955
normalized growth (locus YHR082C, strain KSP1, active compounds read low): 1.05
normalized growth (locus YHR205W, strain SCH9, active compounds read low): 0.97
normalized growth (locus YIL147C, strain SLN1, active compounds read low): 0.999
normalized growth (locus YJL095W, strain BCK1, active compounds read low): 0.954
normalized growth (locus YJL128C, strain PBS2, active compounds read low): 0.942
normalized growth (locus YJL157C, strain FAR1, active compounds read low): 0.924
normalized growth (locus YJR016C, strain ILV3, active compounds read low): 0.991
normalized growth (locus YJR066W, strain TOR1 (second series), active compounds read low): 0.875
normalized growth (locus YJR066W, strain TOR1, active compounds read low): 0.991
normalized growth (locus YKL048C, strain ELM1, active compounds read low): 0.981
normalized growth (locus YKL067W, strain YNK1, active compounds read low): 0.924
normalized growth (locus YKL101W, strain HSL1, active compounds read low): 0.942
normalized growth (locus YKL193C, strain SDS22, active compounds read low): 0.994
normalized growth (locus YKL203C, strain TOR2, active compounds read low): 0.981
normalized growth (locus YLR113W, strain HOG1, active compounds read low): 0.864
normalized growth (locus YLR133W, strain CKI1, active compounds read low): 0.942
normalized growth (locus YLR403W, strain SFP1, active compounds read low): 0.926
normalized growth (locus YML070W, strain DAK1, active compounds read low): 0.927
normalized growth (locus YMR001C, strain CDC5, active compounds read low): 0.988
normalized growth (locus YMR205C, strain PFK2 (second series), active compounds read low): 0.948
normalized growth (locus YMR277W, strain FCP1, active compounds read low): 1
normalized growth (locus YNL006W, strain LST8, active compounds read low): 0.985
normalized growth (locus YNL020C, strain ARK1, active compounds read low): 0.942
normalized growth (locus YNL161W, strain CBK1, active compounds read low): 0.982
normalized growth (locus YNL183C, strain NPR1, active compounds read low): 1
normalized growth (locus YNL207W, strain RIO2, active compounds read low): 1
normalized growth (locus YNL222W, strain SSU72, active compounds read low): 0.999
normalized growth (locus YNL307C, strain MCK1 (second series), active compounds read low): 0.935
normalized growth (locus YOL078W, strain AVO1, active compounds read low): 0.976
normalized growth (locus YOL136C, strain PFK27, active compounds read low): 0.912
normalized growth (locus YOR061W, strain CKA2, active compounds read low): 0.952
normalized growth (locus YOR119C, strain RIO1, active compounds read low): 1.01
normalized growth (locus YOR231W, strain MKK1, active compounds read low): 0.947
normalized growth (locus YOR329C, strain SCD5, active compounds read low): 0.986
normalized growth (locus YPL031C, strain PHO85, active compounds read low): 0.938
normalized growth (locus YPL153C, strain RAD53, active compounds read low): 0.959
normalized growth (locus YPL204W, strain HRR25, active compounds read low): 0.895
normalized growth (locus YPL209C, strain IPL1, active compounds read low): 0.989
normalized growth (locus YPL256C, strain CLN2, active compounds read low): 0.938
normalized growth (locus YPR025C, strain CCL1, active compounds read low): 0.99
normalized growth (locus YPR106W, strain ISR1, active compounds read low): 0.991
normalized growth (locus YPR111W, strain DBF20, active compounds read low): 0.967
normalized growth (strain NNK1, active compounds read low): 0.974
normalized growth (strain TSCII, active compounds read low): 0.995

OC(CN1CCN(c2nc3ccc(Cl)cc3s2)CC1)CN1CCCN(c2ncc(C(F)(F)F)cc2Cl)CC1 (stereo not given)
normalized growth (locus YAL013W, strain DEP1, active compounds read low): 1
normalized growth (locus YBR229C, strain ROT2, active compounds read low): 0.943
normalized growth (locus YCL061C, strain MRC1, active compounds read low): 0.997
normalized growth [1]: 1.03
normalized growth (locus YDL134C, strain PPH21, active compounds read low): 0.0459 (active)
normalized growth (locus YDR150W, strain NUM1, active compounds read low): 0.942
normalized growth (locus YEL061C, strain CIN8, active compounds read low): 0.0536 (active)
normalized growth (locus YGR078C, strain PAC10, active compounds read low): 1.02
normalized growth [2]: 0.068 (active)
normalized growth (locus YHR087W, strain rtc3, active compounds read low): 0.952
normalized growth (locus YJL187C, strain SWE1, active compounds read low): 0.995
normalized growth (locus YJR043C, strain POL32, active compounds read low): 1.02
normalized growth (locus YJR075W, strain HOC1, active compounds read low): 1.01
normalized growth (locus YKL190W, strain CNB1, active compounds read low): 0.0453 (active)
normalized growth (locus YLR039C, strain RIC1, active compounds read low): 0.0605 (active)
normalized growth (locus YLR058C, strain SHM2 (second series), active compounds read low): 0.999
normalized growth (locus YLR085C, strain ARP6, active compounds read low): 0.0639 (active)
normalized growth (locus YLR262C, strain YPT6, active compounds read low): 0.0604 (active)
normalized growth (locus YML094W, strain GIM5, active compounds read low): 0.0664 (active)
normalized growth (locus YMR219W, strain ESC1, active compounds read low): 1.01
normalized growth (locus YMR263W, strain SAP30, active compounds read low): 1.02
normalized growth (locus YNL153C, strain GIM3, active compounds read low): 1
normalized growth (locus YNL298W, strain CLA4 (second series), active compounds read low): 0.0802 (active)
normalized growth (locus YNL322C, strain KRE1, active compounds read low): 1.03
normalized growth (locus YNR030W, strain Alg12, active compounds read low): 0.0638 (active)
normalized growth (locus YOL006C, strain TOP1, active compounds read low): 0.0656 (active)
normalized growth (locus YPL055C, strain LGE1, active compounds read low): 0.985
normalized growth (locus YPL241C, strain CIN2, active compounds read low): 0.0618 (active)
normalized growth (locus YPR135W, strain CTF4, active compounds read low): 0.16 (active)
